Screening data from PubChem.
PTHR1 ag: qHTS for PTHR1 Agonists: Primary Screen | Potency, µM (doses to about 115 µM), without a hit: at the highest dose activation, usual class: activators | HEK293 GP2 PTHR1 cells, GloSensor cAMP luminescence, 1 h | AID 743266, 2014 | Parathyroid hormone/parathyroid hormone-related peptide receptor (Homo sapiens), Q03431 | 0.075% of 410,000 active; note: potency is the fitted concentration of half-maximal effect; nearly all actives have a fitted effect of over 55% in size
Target sequence (Q03431 whole entry, looked up): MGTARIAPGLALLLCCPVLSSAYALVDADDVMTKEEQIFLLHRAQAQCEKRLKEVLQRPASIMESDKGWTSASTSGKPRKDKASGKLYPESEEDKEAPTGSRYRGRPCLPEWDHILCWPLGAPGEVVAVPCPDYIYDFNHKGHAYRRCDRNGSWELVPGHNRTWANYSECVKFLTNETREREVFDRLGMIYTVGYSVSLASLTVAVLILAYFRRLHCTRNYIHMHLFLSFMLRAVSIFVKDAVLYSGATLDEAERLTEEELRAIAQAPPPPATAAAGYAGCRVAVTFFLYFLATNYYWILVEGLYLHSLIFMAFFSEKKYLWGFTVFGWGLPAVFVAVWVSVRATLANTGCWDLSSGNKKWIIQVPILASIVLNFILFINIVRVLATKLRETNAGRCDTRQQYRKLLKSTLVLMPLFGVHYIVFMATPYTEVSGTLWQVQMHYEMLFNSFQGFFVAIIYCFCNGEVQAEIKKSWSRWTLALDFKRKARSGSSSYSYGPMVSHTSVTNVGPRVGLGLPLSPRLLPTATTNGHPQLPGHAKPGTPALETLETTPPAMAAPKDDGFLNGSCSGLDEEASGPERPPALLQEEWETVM
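HEK-293-derived GP2 cells expressing PTHR1 and a GloSensor cAMP reporter, 3,000/well, plated overnight, given luciferin plus IBMX (each 0.5 mM as added) for 1 h at 37 °C, then compound for 1 h at 37 °C. Luminescence was read after 15 min at room temperature.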
B2AR arrestin: qHTS assay of beta-arrestin-biased ligands of beta2-adrenergic receptor; beta-arrestin recruitment to beta2AR, cell-based reporter; Potency, µM (highest dose often 46.1 µM), inactives show top-dose activation, actives largely listed as activators; 0.02% of 330,000 active;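 note: potency is the fitted concentration of half-maximal effect; 0% = DMSO controls and full agonism = EC100 isoproterenol or metaproterenol; nearly all actives have a fitted effect of over 65% in size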
D3 ag: qHTS of D3 Dopamine Receptor Agonist: qHTS | D(3) dopamine receptor (Homo sapiens), P35462 | D3R DiscoveRx beta-arrestin cells, luminescence, 90 min | max activation, % | 0.58% of 410,000 active | AID 652048, 2013; in the data active = max activation above about 30%; note: 0% is about no effect
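Agonist-mode cell screen: cells plated at 1500/well and incubated overnight at 37 °C, then exposed to library compounds for 90 min at 37 °C. Detection reagent was added for 30–60 min at room temperature, and luminescence was read.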
BRCA1 expr up: qHTS Assay to Identify Small Molecule Activators of BRCA1 Expression. Potency, µM (titrated, usually from 46.1 µM), without a hit: at the highest dose activation, hits mostly activators. 1.1% of 380,000 active. MCF7-BRCA1-FFLuc reporter, luminescence, 48 h; response scale: scaled: vehicle 0%, 10 µM genistein 100%; note: potency is the fitted concentration of half-maximal effect; nearly all actives have a fitted effect of over 80% in size
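Luminescence from a BRCA1-driven firefly luciferase in MCF7 cells was the read-out, taken 15 min after substrate addition following 48 h compound exposure at 37 °C. Data were normalized to a 10 microM genistein control and DMSO vehicle.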
D3 antag: qHTS of D3 Dopamine Receptor Antagonist: qHTS. D3R cells, DiscoveRx beta-arrestin luminescence, antagonist mode; stronger effect = lower value. 2.5% of 360,000 active. AID 652054, 2013. max response, negative = inhibition, %; in the data active = max response below about -50%; inconclusive = no clear call, values can overlap the other calls; note: % is set by controls: 0 for no effect and ±100 for the full control effect
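Cells plated overnight at 1500 cells/well, then exposed to library compounds with dopamine controls for 90 minutes at 37 degrees C. DiscoveRx reagent added for 30–60 minutes at room temperature; luminescence read, quantitative HTS format.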
RGS4 inhibitor: Inhibitors of Regulator of G Protein Signaling (RGS) 4: qHTS; Potency, µM (doses to about 114 µM), inactives show at the highest dose activity change, negative = inhibition, actives largely listed as inhibitors; AID 504845, 2011; Regulator of G-protein signaling 4 (Homo sapiens), P49798; 0.039% of 390,000 active; Transcreener GDP fluorescence polarization, RGS4-accelerated GTP hydrolysis; note: potency is the fitted concentration of half-maximal effect; % is set by controls: 0 for no effect and ±100 for the full control effect; nearly all actives have a fitted effect of over 75% in size
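MLSMR compounds (23 nl, pin-transferred) preincubated 10 min at room temperature with a 500nM (2x) first reagent, then RGS4 at 900nM (2x) plus Transcreener GDP mix added; fluorescence polarization (620/688 nm) read before and after 90 min at 30 °C.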
An asterisk follows results filed as active; i = inactive; ? = inconclusive; . = no result given; [ ] = another dose, or the depositor's remark. Hits are enriched below; roughly 3.7% of the tested compounds scored in any of these assays. Unless noted, calls come from the whole dose curve; as a rule, active = well fitted curve in the direction sought with a large enough effect; inconclusive = small, poorly fitted or top-dose-only effect, or another doubt; inactive = no such curve, though single readings can be large; an effect the other way counts as inactive or inconclusive.

SMILES	PTHR1 ag	B2AR arrestin	D3 ag	BRCA1 expr up	D3 antag	RGS4 inhibitor
COc1cccc(CC2(CO)CCCN(Cc3cn[nH]c3C3CCCCC3)C2)c1 (stereo unspecified)	-9.4%	-0.2%	-3.4	-2.0%	11.9	-1.0%
CCOC(=O)c1c(C)[nH]c(C(=O)COC(=O)c2[nH]c(C)c(C(C)=O)c2C)c1C	-27.2%[57.5 µM]	0.1%	37.2*	-27.6%	15.9	0.8%
CC(=O)c1cccc(NC(=O)C2=CN3CCS(=O)(=O)N=C3C=C2)c1	i	0.5%	-4.6	3.4%	13.7	-6.4%
O=C(CN1CCN(c2ccccc2)CC1)Nc1ccccc1Cl	-34.8%	-0.1%	5.9	5.2%	0.2	-0.7%
O=C(CCc1ccc(O)c(O)c1)N/N=C/c1ccc2c(c1)OCO2	-59.7%	0.3%	75.7*	-5.3%	-6.6	-2.9%
COc1ccc(CN2C3CCCC2CC(NC(=O)Nc2ccccc2C)C3)cc1 (stereo unspecified)	i	0.8%	-9.1	1.0%	-91.9*	-9.9%
COc1cc(CN2CCC(C(=O)NCCC(C)C)CC2)ccc1OCc1ccccc1	-32.3%	-0.2%	-9.9	84.3%	0.9	2.9%
Cc1nc(C(=O)Nc2cc(F)cc(Cl)c2)sc1C1(C)CC(c2ccccc2)=NO1 (stereo unspecified)	-92.0%	.	40.9*	-37.9%	7.9	12.7%
CC1CCCCC1NC(=O)c1ccc2c(c1)OCCO2 (stereo unspecified)	-18.3%	-0.3%	-2.4	84.3%	-10.1	-33.8%
CC(C)C(c1nnnn1Cc1ccco1)N1CCN(C2CCCC2)CC1 (stereo unspecified)	-21.0%[57.5 µM]	-0.3%	1.7	-21.3%	-13.0	23.0%
COc1ccc2ccc(OC)c(/C=N/NC(=O)c3cc4ccccc4o3)c2c1	-24.9%	.	-8.5	-20.8%	-87.5*	.
COc1cc(C)c(Cl)cc1S(=O)(=O)N1CCSC1	-20.7%	0.0%	10.1	-25.3%	-0.3	-31.2%
Cc1nn(-c2ccccc2)c(Cl)c1/C=N/NC(=O)c1ccccc1F	-21.4%	0.1%	1.7	11.2µM*	14.6	-2.4%
Cc1ccc(NC(=O)C2=C(O)c3ccccc3N(C)S2(=O)=O)cc1	-8.0%[57.5 µM]	-0.2%	-4.3	0.0%	-1.2	-3.3%
c1ccc(CCNc2ncnc3ccccc23)cc1	-92.2%	-0.6%	-6.1	2µM*	-1.9	36.6%
COc1ccc(Cc2noc(CN(C)CCN3CCc4ccccc4C3)n2)cc1OC	i	0.9%	-13.9	-14.2%	?	14.8%
COc1cnc(-c2ccccn2)nc1Oc1ccccc1Cl	i	-0.2%	1.4	8.4%	-0.8	-20.7%
O=C(CN1CCN(S(=O)(=O)N2CCCCC2)CC1)Nc1ccc(Cl)c(Cl)c1	-26.8%	-0.3%	15.0	-35.8%	-16.0	-14.5%
Nc1cc(=O)nc(SCC(=O)Nc2ccccc2)n1CCc1ccccc1	i	.	3.3	-27.4%	.	5.7%
O=C(NCc1ccccc1)c1cc(C2CCCCN2C(=O)c2ccccc2)on1 (stereo unspecified)	-0.6%	.	-1.3	2.7%	?	.
O=C(NCCSCc1ccco1)Nc1ccc(Cl)cc1	-38.3%	.	-3.3	8.91µM*	0.9	-8.0%
CN(CCO)CC(O)CN(c1ccccc1)c1ccccc1 (stereo unspecified)	i	-0.2%	0.1	36.7%	-50.7*	1.1%
CCCCN(C(=O)C1CC1)C1CCS(=O)(=O)C1 (stereo unspecified)	i	0.1%	3.8	-11.2%	10.7	13.2%
O=C(c1ccc2c(=O)n(Cc3ccccc3Cl)c(=S)[nH]c2c1)N1CCOCC1	-21.3%	-0.2%	9.5	-3.5%	-0.8	26.1%
COc1ccc(C(=O)NCC2OCCc3ccccc32)c(O)c1 (stereo unspecified)	i	-0.8%	-4.5	11.2µM*	9.2	1.1%
SMILES	PTHR1 ag	B2AR arrestin	D3 ag	BRCA1 expr up	D3 antag	RGS4 inhibitor
CC1(C)COCN1S(=O)(=O)c1ccc(C(=O)Nc2nnc(-c3ccc(Cl)s3)o2)cc1	-27.2%	-1.5%	5.0	-87.8%	9.7	-11.7%
CCN(CC)c1ccc2cc(-c3nc(-c4ccccc4)no3)c(=O)oc2c1	-19.4%	.	13.3	.	.	6.5%
COc1ccc2nc(C)cc(Sc3nc4ccccc4s3)c2c1	-28.0%	2.5%	4.5	-84.2%	-22.0	-42.6%
CCCN(CCC)S(=O)(=O)c1ccc(C(=O)Nc2nnc(CSC)o2)cc1	-6.2%[57.5 µM]	0.3%	2.2	-72.2%	-98.9*	-47.9%
O=C(Cc1c(Sc2ccccc2)c2ccccc2n1Cc1ccccc1)NCCO	i	0.2%	-24.3	-23.0%	-73.0*	-7.6%
O=C(CN1CCSC1=NCc1ccccc1)c1ccc(Cl)cc1	-50.6%	-0.6%	-14.5	-6.7%	-66.9*	5.6%
CCCCN(C)C(=O)C1CCN(c2ccc(S(=O)(=O)N3CCOCC3)cc2[N+](=O)[O-])CC1	-28.5%	0.1%	3.2	-30.1%	-14.9	-4.5%
Cc1cccc(C)c1OCC(O)CNC(C)(C)C (stereo unspecified)	i	-0.2%	-0.3	5.7%	-51.1*	4.4%
CCc1ccc(NC(=S)NC2CC3CCCC(C2)N3Cc2cccs2)cc1 (stereo unspecified)	2.0%[57.5 µM]	-0.3%	-41.7	-35.5%	-70.2*	-14.8%
O=C(Cc1cccs1)Nc1nc2c(s1)CCCC2	-43.8%[57.5 µM]	0.2%	-15.7	3.98µM*	-11.2	4.7%
CCOC(=O)c1c(C)[nH]c(C(=O)OC/C(O)=C(\C#N)c2nc3ccccc3[nH]2)c1C	i	0.0%	-1.2	-51.7%	-52.3*	-52.7%
Clc1ccccc1C1Nc2cccc3cccc(c23)N1	-10.6%	?	0.1	-16.2%	-18.6	?
COc1ccc(-c2cc(C(F)(F)F)nc(SCCC(=O)Nc3cc(C)ccc3O)n2)cc1	-39.8%	.	37.5*	2.0%	.	-6.5%
